Test results: PubChem BioAssay AID868 (SRMLSC, 2007)
Screen size: about 190,000 compounds; about 3,500 (1.8%) were called active. The sample as a whole holds a higher share of actives than the screen did. A number with no mark means an inactive call.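 Rule for the calls: active = inhibition above a set limit, 3 SD over mean compound inhibition (cut at about 8.4% in these data); inactive = the rest.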

Assay: inhibitors of the yeast RAM network, primary screen, dse1pr::URA3 reporter, 5-FOA selection (AID 868);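 note: 0% = DMSO-only wells with no growth and 100% = 10 µM 1-NA-PP1 full growth; inhibition rescues growth on 5-FOA so higher OD means more RAM inhibition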
Conditions: S. cerevisiae dse1pr::URA3 reporter, 5-FOA growth OD615, 2 d; at 50 µM; active compounds read high; analog-sensitive cbk1-as2 kinase mutant strain

SMILES	inhibition
CN(C)S(=O)(=O)c1cccc(NC(=O)COC(=O)C2(c3ccccc3F)CCCC2)c1	15.4% (active)
CCOC(=O)NN1C(=O)c2ccccc2NC1c1ccccc1O (stereo not given)	-0.54%
O=[N+]([O-])c1cccc(Nc2c3ccccc3nc3ccccc23)c1	0.27%
Cc1ccc(N=Nc2c(C)[nH]n(-c3ccccc3)c2=O)cc1	13.2% (active)
Cc1cccc(C2=N/C(=C/c3cccs3)C(=O)O2)c1	4.44%
C=CCn1c(CNC(=O)c2ccco2)nnc1SCC(=O)c1ccc(OC)cc1	-1.14%
Cc1cccc(C(=O)N2CCC(c3nc4ccccc4s3)CC2)c1	0.14%
COc1ccc(C(=O)OCC(=O)NCC2CCCCC2)cc1S(=O)(=O)N1CCCc2ccccc21	2.15%
CCOC(=O)c1cnc(-n2nc(C)cc2C)nc1NNc1cc(C)nc(-c2ccccc2)n1	9.84% (active)
COc1ccc(CC(=O)Nc2c3c(nn2-c2cccc(Cl)c2)CS(=O)C3)cc1 (stereo not given)	2.33%
COc1ccc(Cl)cc1NC(=O)CNc1ccccc1F	-1.15%
Nc1nc(SCc2ccc([N+](=O)[O-])cc2)c2ncn(C3OC(CO)C(O)C3O)c2n1 (stereo not given)	1.26%
Cc1ccc(-c2nn(-c3ccccc3)cc2/C=C/C(=O)Nc2cccc(S(N)(=O)=O)c2)cc1	4.87%
CCn1c(COc2ccc(OC)cc2)nnc1SCC(=O)Nc1cc(OC)ccc1OC	0.11%
Cc1cccc(N=Nc2c(C)[nH]n(-c3ccccc3)c2=O)c1	7.54%
CCC(=O)Nc1c(S(=O)(=O)c2ccccc2)c2nc3ccccc3nc2n1Cc1ccccc1	2.78%
CCc1nc(Nc2ccc3nccnc3c2)c2oc3ccccc3c2n1	12.5% (active)
COc1ccc(/C=C/C(=O)c2ccc(NS(=O)(=O)c3ccc(C)cc3)cc2)cc1O	11.1% (active)
O=C(CN1C(=O)CC(c2ccccc2)=Nc2ccccc21)NC1CCCCC1	0.45%
Nc1ccccc1SCc1cc([N+](=O)[O-])cc2c1OCOC2	0.13%

SMILES	inhibition
Cc1ccc(C(=O)NC(=S)Nc2ccc(N3CCOCC3)cc2)cc1	0.79%
O=C(C(=O)N1CCc2ccccc2C1)N1CCc2ccccc2C1	-0.82%
CCOC(=O)c1sc2nc(CSc3ccccc3)[nH]c(=O)c2c1C	2.26%
O=C(NCc1ccco1)c1nc(-c2ccccc2)n(-c2ccccc2)n1	0.66%
COc1ccc(OCC(=O)Nc2ccc(N3CCC(C)CC3)cc2)cc1	-0.73%
Cc1cccc(NC(=O)Cn2c(=O)n(Cc3ccccc3)c(=O)c3c(C)c(C)sc32)c1	2.47%
O=C(Nc1cccc(C(F)(F)F)c1)c1cnccn1	3.61%
Cc1ccc(-n2c(O)c(C=Nc3ccc(S(=O)(=O)Nc4ncccn4)cc3)c3ccccc3c2=O)cc1C	7.54%
Cc1cccc(N2C(=O)C3C(c4ccccc4)OC4(C(=O)c5ccccc5C4=O)C3C2=O)c1 (stereo not given)	10.5% (active)
CC(=O)c1ccc(NC(=S)NC(=O)CC(C)C)cc1	0.87%
CC(C)CNC(=O)COC(=O)c1ccccc1OCC(=O)Nc1ccc(Br)cc1	1.56%
O=C(COc1ccc(NC(=O)c2ccccc2[N+](=O)[O-])cc1)c1ccc(F)cc1	6.75%
Cc1sc2nc(CSCC(=O)Nc3c(Cl)cccc3Cl)[nH]c(=O)c2c1C	4.58%
Cc1ccc2nc(COc3ccc(N(C)S(=O)(=O)c4ccccc4)cc3)cc(=O)n2c1	2.17%
COCCN1C(=O)N[C@@H](c2ccccc2)C(C(=O)OC)=C1C	0.8%
CC(NC(=O)CCC(=O)N1CCN(S(=O)(=O)c2ccc(Cl)cc2)CC1)c1ccccc1 (stereo not given)	2.73%
CCCC(NS(=O)(=O)c1ccc(OC)cc1)C(=O)O (stereo not given)	0%
C(=N\N1CCN(c2ccccn2)CC1)/C1=C(N2CCOCC2)C(=C/c2ccccc2)/CC1	-0.25%
O=C(c1cc2sccc2n1Cc1ccc(F)cc1)N1CCc2ccccc21	2.22%
CCOc1ccc2cc(C#N)c(SCC(=O)OC)nc2c1	1.88%

SMILES	inhibition
O=C(Nn1cnc2ccccc2c1=O)c1ccccc1	1.22%
O=C(COC(=O)c1ccc(Cl)nc1)NCc1cccs1	1%
CN(CC(=O)Nc1ccc(S(=O)(=O)N2CCCC2)cc1)Cc1ccc(Cl)c(Cl)c1	-0.13%
CCOC(=O)c1sc(/N=C/C2=C(O)CC(C)(C)CC2=O)c(C(=O)OCC)c1C	4.52%
Cc1csc(NC(=O)c2ccc(-c3ccc(Cl)cc3Cl)o2)n1	0.54%
COc1ccc(-c2cc(C(F)(F)F)nc(SCCC(=O)NCc3ccco3)n2)cc1	8.41% (active)
CC1CCN(C(=S)c2ccc(-c3ccc(Cl)cc3Cl)o2)CC1	15.1% (active)
COCCNC(=O)C(OC(=O)c1cccs1)c1ccc(F)cc1 (stereo not given)	0.51%
Cc1ccc(S(=O)(=O)c2c(N)n(C)c3nc4ccccc4nc23)cc1	12.3% (active)
CC(C)(C)c1ccc(/C=C/C(=O)NC2CCS(=O)(=O)C2)cc1 (stereo not given)	-1.15%
COc1ccc(N2CCN(C(=O)/C(C#N)=C/c3ccccc3)CC2)cc1	8.69% (active)
CCn1c(SCC(=O)Nc2ccc(S(=O)(=O)Nc3onc(C)c3C)cc2)nnc1-c1ccccc1	4.88%
CC(C)(C)N(Cc1ccccc1)C(=O)COC(=O)CCc1c[nH]c2ccccc12	10.3% (active)
COc1ccc([N+](=O)[O-])cc1NC(=O)CC1SC(=Nc2cccc(C)c2C)N(/N=C(\C)c2ccc(C)cc2)C1=O (stereo not given)	9.07% (active)
O=C(COc1cccc2ccccc12)Nc1cc(S(=O)(=O)N2CCOCC2)ccc1N1CCOCC1	3.39%
O=C1c2ccccc2C(=O)N1CCC(O)C[N+](=O)[O-] (stereo not given)	1.77%
CCN(CC(=O)NC(=O)NCc1ccccc1)Cc1nc2ccccc2c(=O)[nH]1	0.8%
C=CCOC(=O)C1=C(C)N=C2SCCC(=O)N2C1/C=C/c1ccccc1OC (stereo not given)	1.62%
CCn1c(Cc2ccccc2)nnc1SCC(=O)Nc1ccccc1	1.42%
COc1ccccc1NC(=O)CN1CCN(S(=O)(=O)c2ccc(Br)cc2)CC1	0.23%
